Source: PubChem BioAssay AID687001 (Broad Institute, 2013)
Results with a measured potency or affinity are listed apart. Active and inactive are the calls of the source.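 How the source made its calls: active means signal-lowering compounds whose fitted half-maximal concentration is at or below twice the top tested dose in every run; inconclusive means runs disagree, flat 30 to 70% inhibition, or poor curve fit; inactive means the rest.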

Molecular target: Protein S100-A4 (Homo sapiens) (UniProt P26447)
Sequence (P26447 whole entry, looked up): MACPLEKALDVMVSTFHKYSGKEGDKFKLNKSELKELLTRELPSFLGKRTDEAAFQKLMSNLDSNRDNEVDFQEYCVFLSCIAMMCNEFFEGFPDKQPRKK
Assay: S100A4-myosin IIA binding inhibitor potency, dose response, biochemical, fluorescence polarization, cherry-picked hits (AID 687001)
Settings: FP, S100A4/TAMRA-myosin IIA peptide binding; series mostly up to 11 µM

outcome, inactive:
O=C(Cc1ccncc1)NCC[C@@H]1CC[C@@H](NC(=O)C2CCOCC2)[C@@H](CO)O1
Cc1cc(=O)oc2c3c(cc(OCC(=O)NCC(=O)N[C@H](C(=O)O)C(C)C)c12)OC(C)(C)CC3
CO[C@H]1CN(C)C(=O)c2ccc(NS(=O)(=O)c3ccccc3)cc2OC[C@H](C)N(Cc2cccnc2)C[C@@H]1C
Cc1ccc(S(=O)(=O)Nc2ccccc2F)cc1C(=O)OC(C)C(=O)N1CCOCC1 (stereo not drawn)
O=C(COC(=O)Cc1ccc(Cl)c(Cl)c1)Nc1ccc2[nH]c(=O)[nH]c2c1
Cc1cc(C(=O)NC2CCCN(Cc3ccc(Cl)cc3)C2)n(C)n1 (stereo not drawn)
COc1cc(S(=O)(=O)NCc2ccccn2)ccc1Cl
C=CCNC(=O)/C(C#N)=C/c1c(N(Cc2ccccc2)Cc2ccccc2)nc2ccccn2c1=O
COc1ccc2c(CN3CCCC3)cc(=O)oc2c1
C[C@@H](NC(=O)C[C@H]1C=C[C@@H](NC(=O)C2CCC2)[C@H](CO)O1)c1ccccc1
COc1ccc(-c2cnc(SCCNC(=O)c3ccc4c(c3)OCO4)[nH]2)cc1
Cc1cccc(S(=O)(=O)N2CC[C@@H]3[C@H](CO)Nc4ccc(C#Cc5ccc(F)cc5)cc4[C@@H]32)c1
CN1C(=O)c2cc(NC(=O)C3CCC3)ccc2OC[C@@H]2O[C@@H](CC(=O)NCc3ccccc3F)CC[C@@H]21
Cc1ccc(CNC(=O)Cn2cnc(C(=O)Nc3ccc(C)c(C)c3)n2)o1
CNC[C@H]1OCCCC[C@@H](C)Oc2ccc(NC(=O)C3CCCCC3)cc2C(=O)N([C@@H](C)CO)C[C@@H]1C
CCOC(=O)[C@]12CCCC=C1N(Cc1ccc3c(c1)OCO3)C(=O)[C@H](CC(=O)NCC1CCCCC1)C2
COCCCNC(=O)c1ccc2sc([C@@H]3O[C@H](CO)[C@H](O)[C@H](O)[C@H]3O)nc2c1
O=C(N[C@H]1CC[C@@H](CCNS(=O)(=O)Cc2ccccc2)O[C@H]1CO)c1ccccc1F
Cc1cc(Cl)nc(-n2nc(C)cc2C)n1
O=C(c1ccccc1F)N1CC(=O)N2[C@@H](CO)[C@H](c3ccc(C#Cc4ccccc4)cc3)[C@@H]2C1
COc1ccc(S(=O)(=O)Nc2ccc3c(c2)CC(=O)N([C@H](C)CO)C[C@H](C)[C@@H](CN(C)CC2CC2)O3)cc1
O=C(CN1C(=O)CCS(=O)(=O)c2ccccc21)Nc1ccc(F)cc1
CCCc1cn(CC[C@@H]2CC[C@H](NS(=O)(=O)c3ccccc3Cl)[C@@H](CO)O2)nn1
NC(=O)c1ccsc1NC(=O)c1ccco1
C[C@H]1CN([C@@H](C)CO)C(=O)c2cccc(NC(=O)C3CC3)c2O[C@@H]1CN(C)Cc1ccc2c(c1)OCO2
COc1cc(OC)cc(C(=O)N2CCCc3ccccc32)c1
Cc1noc(C)c1S(=O)(=O)N(C)C[C@H]1OCCCC[C@H](C)Oc2ccc(NS(=O)(=O)c3ccccc3)cc2C(=O)N([C@H](C)CO)C[C@@H]1C
C[C@@H]1CN([C@H](C)CO)C(=O)Cc2cc(NC(=O)Nc3ccc(C(F)(F)F)cc3)ccc2O[C@H]1CN(C)Cc1ccc2c(c1)OCO2
Cc1noc(C)c1S(=O)(=O)N(C)C[C@@H]1Oc2ccc(NC(=O)C3CC3)cc2CC(=O)N([C@@H](C)CO)C[C@H]1C
CN(C)CCCN(C(=O)c1ccc(S(=O)(=O)N2CCCCCC2)cc1)c1nc2cc3c(cc2s1)OCO3
COc1cc2cc(-c3ccc(O)cc3O)nc(C)c2cc1OC
CC(C)=CC(=O)O[C@@H]1Cc2cc3ccc(=O)oc3cc2OC1(C)C
CC(C)NC(=O)N(C)C[C@H]1Oc2ccc(NC(=O)CCCN(C)C)cc2C(=O)N([C@H](C)CO)C[C@H]1C
C[C@@H]1CN([C@@H](C)CO)C(=O)c2cc(NC(=O)CCC(F)(F)F)ccc2O[C@@H]1CN(C)C(=O)Nc1ccc(F)cc1
COc1ccc(S(=O)(=O)NCC2CCCN(Cc3cccc(C(C)=O)c3)C2)cc1 (stereo not drawn)
CO[C@H]1CN(C)C(=O)c2ccc(NC(=O)c3ccccc3F)cc2OC[C@H](C)NC[C@@H]1C
O=C(NCCNC(=O)c1cccc(O)c1)c1cccc(O)c1
CC1CCN(C(=O)c2[nH]cnc2C(=O)N[C@@H](C)C(=O)OCc2ccccc2)CC1
